Consider seven compounds from PubChem BioAssay AID2559 (National Center for Advancing Translational Sciences (NCATS), 2010).

Some of the results follow. Entries that show only a call come without a potency. Activity calls are given as the source filed them.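 Rule for the calls: active = compounds giving a full or partial concentration-response curve, as inhibitors or activators; inconclusive = weak, top-dose-only or unclear curve responses; inactive = no response at any tested dose.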

Pyruvate kinase (Leishmania mexicana), sequence (Q27686 whole entry, looked up): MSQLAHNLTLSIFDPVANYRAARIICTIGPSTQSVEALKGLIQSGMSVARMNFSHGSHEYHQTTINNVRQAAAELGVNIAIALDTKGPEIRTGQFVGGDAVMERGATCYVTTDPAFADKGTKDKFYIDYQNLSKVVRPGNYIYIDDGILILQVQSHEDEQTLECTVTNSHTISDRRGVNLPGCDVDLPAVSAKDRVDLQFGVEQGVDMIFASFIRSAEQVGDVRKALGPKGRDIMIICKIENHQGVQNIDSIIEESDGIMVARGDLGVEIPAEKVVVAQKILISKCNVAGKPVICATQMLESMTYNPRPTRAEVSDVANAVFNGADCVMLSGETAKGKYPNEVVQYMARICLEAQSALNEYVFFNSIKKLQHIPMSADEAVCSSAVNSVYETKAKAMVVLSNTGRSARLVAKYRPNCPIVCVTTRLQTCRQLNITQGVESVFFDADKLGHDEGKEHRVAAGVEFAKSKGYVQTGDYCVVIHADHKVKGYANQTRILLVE

The target in the experiment is Pyruvate kinase (Leishmania mexicana) (UniProt Q27686). In words: Confirmation Assay for Inhibitors of Leishmania Mexicana Pyruvate Kinase (LmPK). Particulars: purified LmPK, Kinase-Glo ATP luminescence, 1 h; series mostly up to 57.5 µM. An excerpt:
NIH Chemical Genomics Center [NCGC] Malcolm Walkinshaw, Hugh Morgan, Linda Gilmore University of Edinburgh, UK MLPCN Grant: 1 R03 MH085697-01 NCGC Assay Overview: Pyruvate kinase (L. Mexicana) (LmPK) enzyme was supplied as a highly purified (>95% pure) sulphate-free preparation from University of Edinburgh, UK and assayed for its ability to generate ATP from ADP using phosphoenolpyruvate (PEP) as a substrate. ATP generation was detected in a coupled reaction by luciferase-mediated luminescence, an ATP-dependent process. […] The enzyme was assayed at an intermediate level of activity to screen for both inhibitors and activators.
NCGC Assay Protocol Summary: Three uL of enzyme mix (kept on ice) in assay buffer (50 mM Imidazole pH7.2, 50 mM KCl, 7 mM MgCl2, 0.01% Tween 20, 0.05% BSA) containing PEP (0.5 mM final concentration) and LmPK (0.1 nM final concentration) was dispensed into white solid bottom 1,536 well microtiter plates. 23 nL of compound were delivered by a pin tool and 1 uL of ADP mix in assay buffer (r.t; 0.1 mM final ADP concentration) was added. Plates were incubated at room temperature for 1 hour. Two uL of detection mix (Kinase-Glo, Promega; at 4 degree Celsius protected from light) was added and luminescence read by a ViewLux (Perkin Elmer) at 1 second exposure/plate. Data were normalized to the uninhibited and AC100 inhibition (no enzyme). To monitor activation, the first column contained a five-fold concentration of LmPK (0.5 nM).
In general terms: In Kinase-Glo more light means more ATP remaining.
Regarding `CC(=O)N(C1=C(Cl)C(=O)c2ccccc2C1=O)c1ccc(C(=O)O)cc1`, the Potency is 2.59 µM (active). As to `COc1ccc(-c2cn3ccc(C)cc3n2)cc1`, the Potency is 9.19 µM (active). As to `CN1CC(c2ccccc2)C2(COc3ccccc3C2=O)C12C(=O)Nc1ccccc12` (configuration not stated), the Potency result was “inactive”. For `COc1ccc(C(=O)C[n+]2ccc(N)c(C)c2C)cc1`, the Potency entry was “inactive”. Then `Cn1cc(CN2CCCCC2c2ccccn2)c(-c2ccc3c(c2)OCCO3)n1` (configuration not stated), with “inactive”; and `COCCN(C(=O)c1ccco1)c1nnc(-c2ccc(OC)cc2)s1`, with “inactive”.

For `COc1ccc(-c2cc(C(F)(F)F)nc(NCc3cccnc3)n2)cc1`, the Potency result is “inactive”.
